Assay outcomes (PubChem BioAssay)
This is a sample that favours compounds with a hit; in the whole collection about 19% have one here.
TDP1 block – blocks human tyrosyl-DNA phosphodiesterase 1; Q9NUW8; AID 485290; Potency, µM (titrated, usually from 130 µM), inactives show at the highest dose activity change, negative = inhibition, usual class: inhibitors; recombinant TDP1, AlphaScreen DNA substrate cleavage; 350,000 compounds, 0.28% hits; also: nearly all actives have a fitted effect of over 40% in size
Target sequence (Q9NUW8 whole entry, looked up): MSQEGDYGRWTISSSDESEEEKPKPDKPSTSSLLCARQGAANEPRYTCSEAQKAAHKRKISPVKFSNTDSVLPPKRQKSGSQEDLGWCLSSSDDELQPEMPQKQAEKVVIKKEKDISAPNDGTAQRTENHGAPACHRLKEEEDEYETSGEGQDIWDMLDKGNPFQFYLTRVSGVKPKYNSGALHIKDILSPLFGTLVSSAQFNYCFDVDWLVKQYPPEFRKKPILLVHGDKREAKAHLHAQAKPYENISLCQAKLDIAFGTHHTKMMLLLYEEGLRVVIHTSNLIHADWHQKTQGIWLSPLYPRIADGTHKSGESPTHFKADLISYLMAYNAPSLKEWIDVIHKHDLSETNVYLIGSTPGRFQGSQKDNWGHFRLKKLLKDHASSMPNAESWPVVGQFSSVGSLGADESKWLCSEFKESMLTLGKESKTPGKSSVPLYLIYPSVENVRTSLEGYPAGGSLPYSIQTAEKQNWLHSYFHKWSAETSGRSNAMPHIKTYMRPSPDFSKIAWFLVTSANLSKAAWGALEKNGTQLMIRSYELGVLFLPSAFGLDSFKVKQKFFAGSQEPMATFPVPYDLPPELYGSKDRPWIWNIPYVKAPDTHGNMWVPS
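Steps: enzyme plus compound, 15 min RT; add biotin/phosphotyrosine-FITC oligonucleotide (15 nM final), react 5 min; add donor/acceptor beads (10 ug/ml final), 10 min; read AlphaScreen. Tdp1 at 1 nM final.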
RORgamma inh – inhibitors of mouse ROR gamma transcriptional activity | 310,000 compounds, 5.4% hits | Drosophila S2 Gal4-RORgamma UAS-luciferase reporter, 20 h | Potency, µM (top dose mostly 53.6 µM), for inactives: at the top dose activity change, negative = inhibition, most hits filed as inhibitors; also: nearly all actives have a fitted effect of over 60% in size
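Schneider cells (Drosophila), stable Gal4 DBD–ROR gamma + UAS-luc; 1 hr cmpd preincubation; Cu2+ induction 700 uM final; 20 hr ambient; luminescence.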
DT40 TDP1 no CPT – qHTS for Inhibitors of human tyrosyl-DNA phosphodiesterase 1 (TDP1): qHTS in cells in absence of CPT | Potency, µM (highest dose often 46.2 µM), for the others: at the highest dose activity change, negative = growth inhibition, most hits filed as inhibitors | DT40 Tdp1-/- hTDP1 cells, no CPT, ATP luminescence, 48 h | AID 686978, 2013 | 420,000 compounds, 15% hits; also: nearly all actives have a fitted effect of over 55% in size
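DT40 Tdp1-/-;hTDP1 cells, no CPT (DMSO vehicle only), 400 cells/well; compounds pin-transferred; ≥48 hr, 37 °C; CellTiter-Glo 30 min RT dark, luminescence read.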
Gal4-VP16 FLuc – inhibits Gal4-VP16 luciferase reporter, ROR gamma counter-screen; Drosophila S2 Gal4-VP16 UAS-luciferase, luminescence, 20 h; 310,000 compounds, 3.5% hits; Potency, µM (doses to about 53.6 µM), for inactives: at the highest dose activity, negative = inhibition, actives largely listed as inhibitors; AID 2546;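 also: Gal4-VP16 expression switched on by copper sulfate through the metallothionein promoter; nearly all actives have a fitted effect of over 50% in size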
DT40 TDP1 CPT – DT40-hTDP1 cell growth loss with CPT | chicken DT40 Tdp1-/-;hTDP1 cells + 20 nM CPT, ATP luminescence, 48 h | Potency, µM (doses to about 46.2 µM), for inactives: top-dose activity change, negative = growth inhibition, usual class: inhibitors | 420,000 compounds, 12% hits | AID 686979; also: nearly all actives have a fitted effect of over 55% in size
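Chicken DT40 Tdp1-/- cells stably complemented with human TDP1 were seeded at 400 cells/well in medium containing 20 nM camptothecin, exposed to pin-transferred compounds, and grown at 37 °C for at least 48 hr. Viability was read as ATP luminescence.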
Numbers without * were called inactive; ? = inconclusive; nt = not tested or not shown; [ ] = remark or other dose. Calls follow the shape of the dose curve; as a rule, active = well fitted curve in the direction sought with a large enough effect; inconclusive = small, poorly fitted or top-dose-only effect, or another doubt; inactive = no such curve, though single readings can be large; an effect the other way counts as inactive or inconclusive. % is scaled to controls: 0 for no effect and ±100 for the full control effect; potency is read from the fitted curve at half-maximal effect.

SMILES | TDP1 block | RORgamma inh | DT40 TDP1 no CPT | Gal4-VP16 FLuc | DT40 TDP1 CPT
CCC(=NNC(=O)c1cccc(S(=O)(=O)N2CCOCC2)c1)c1ccccc1 | 1% | nt | 17% | nt | 2%
CCSc1nnc(-c2ccc(Cl)cc2)c2ccccc12 | 2% | -3% | ? | -6% | ?
COCC(=O)N(C)C1(c2nnnn2CCOC(=O)Nc2ccc(Cl)cc2)CCCC1 | 7% | 65% | 2% | 1% | 8%
COc1cc(C2N(c3ccc(Cl)c(Cl)c3)C(=O)C3CCCN32)cc(OC)c1OC (stereo not given) | -1% | -11% | -14% | 1% | 3%
COc1ccc(C(=O)c2[nH]c(N)c(C(=O)NCCc3c[nH]c4ccccc34)c2-c2ccc(Cl)c(F)c2)cc1 | nt | nt | 18µM* | nt | ?
C[C@@H](O)Cc1cn(CC(=O)NCCCCCCCCCCC(=O)N2CCNCC2)nn1 | 8% | nt | -3% | nt | -17%
CCCCN(C)S(=O)(=O)c1cc2c(cc1Br)CCN2C(=O)C1CC1 | nt | nt | 3.7µM* | nt | 4.1µM*
O=C(OCc1cccc(Cl)c1)c1cc(S(=O)(=O)N2CCCCC2)ccc1N1CCOCC1 | 1%[56.1 µM] | 22% | 29µM* | -12% | 16µM*
COc1ccc(N=c2oc3cc(O)ccc3cc2C(=O)NCC2CCCO2)c(OC)c1 (stereo not given) | -6% | -24% | ? | 3% | -27%
Cc1ccc2nc(-c3ccc(NC(=S)NCC(C)(C)CN(C)C)cc3)sc2c1 | nt | nt | 6.5µM* | nt | 6.5µM*
Cc1cc(N2CCCC2=O)cc(C)c1S(=O)(=O)NCCOc1ccccc1 | -5% | 15% | ? | -7% | 8.2µM*
O=C1CC(c2ccccc2F)c2cc3c(cc2N1)CCC3 (stereo not given) | 4% | 6% | 4.6µM* | -8% | 3.3µM*
O=C(NCC1COc2ccccc2O1)c1ccc(Cl)cc1 (stereo not given) | 3% | ? | ? | ? | ?
O=C(c1ccco1)N1CCCN(Cc2nc(-c3ccc4c(c3)OCO4)no2)CC1 | 6% | 16% | 16µM* | 7% | -10%
NC(=O)CCn1nc(-c2ccccc2)c2ccccc2c1=O | 0% | 7% | -22% | 1% | -7%
O=C(/C=C/c1ccccc1)Nc1nnc(-c2ccco2)o1 | 2% | 2.2µM* | ? | 5µM* | ?
CCNc1nc(NC(C)(C)C)nc(Oc2ccc(=O)n(-c3ccccc3)n2)n1 | 8% | 10% | 21µM* | -24% | 16µM*
CC(=O)Nc1nc(-c2cccc3ccccc23)cs1 | nt | 36% | ? | 22% | 15µM*
Oc1c(C(Nc2cccnc2)c2ccc(C(F)(F)F)cc2)ccc2cccnc12 (stereo not given) | nt | nt | 8.9µM* | nt | ?
O=C(Nc1ccc(F)c(Cl)c1)C1CCN(S(=O)(=O)c2ccc3c(c2)CCCN3C(=O)C2CCC2)CC1 | -2% | nt | 12µM* | nt | 9.2µM*
Cc1ccc(C(=O)NNC(=O)c2ccc(S(=O)(=O)N3CCCCC3)cc2)cc1 | ? | nt | 23µM* | nt | 5.2µM*
CCc1[nH]nc2c1C(C(C)C)C(C#N)=C(N)O2 (stereo not given) | -2% | -18% | ? | -16% | ?
CSc1ccc(CCNC(=O)CN2C(=O)COc3ccc(S(=O)(=O)N4CCCC4)cc32)cc1 | 6% | nt | ? | nt | 23µM*
O=C(CCCSc1nc(-c2ccco2)cc(C(F)(F)F)n1)Nc1ccc2c(c1)OCO2 | -4% | -17% | 23µM* | -15% | ?
CCOC(=O)c1oc2ccccc2c1NC(=O)c1ccco1 | 2% | -7% | ? | 5% | ?
SMILES | TDP1 block | RORgamma inh | DT40 TDP1 no CPT | Gal4-VP16 FLuc | DT40 TDP1 CPT
Cc1ccc(-c2nc3ccccc3[nH]2)cc1NC(=O)/C=C/c1ccco1 | 0% | 16% | 16µM* | -3% | ?
CCOC(=O)C1CCN(CC(=O)Nc2ccc(S(=O)(=O)N3CCC(C)CC3)cc2)CC1 | nt | 40% | 21µM* | -3% | ?
CCC(C)(C)n1nnnc1C(C(C)C)N1CCN(C)CC1 (stereo not given) | 1% | -1%[10 µM] | -3% | 2% | -3%
CCN1CCCc2cc(CN(CCN3CCOCC3)C(=S)Nc3cccc(C)c3)ccc21 | 11% | 6.3µM* | ? | -2%[10 µM] | 16µM*
COc1cc(/C=C/C(O)=C/C(=O)/C=C/c2ccc(O)cc2)ccc1O | 3% | nt | ? | nt | 18µM*
Cc1oc(C)c(C(=O)Nc2ccc(CC(=O)O)cc2)c1C(=O)Nc1ccc(CC(=O)O)cc1 | 5% | 2% | -4% | 18% | 9%
COc1cccc(N2CCN(C(=O)c3ccc4nc(N5CCC(C)CC5)sc4c3)CC2)c1 | 8% | 13µM* | ? | -20% | ?
Cc1cc(-c2cccc(Br)c2)c(C#N)c(N)n1 | 0% | -4% | -13% | 8% | -2%
O=C(CSCc1nc2cccnc2n1C1CCCCC1)NCc1cccc(Br)c1 | 2% | nt | 21µM* | nt | 16µM*
CCOC(=O)c1c(C)[nH]c(C)c1C=O | 2% | -1% | -4% | 2% | -20%
Cc1ccc(NC(=O)c2ncn(CCCN(CCCn3cnc(C(=O)Nc4ccc(C)c(C)c4)n3)Cc3ccc4[nH]ccc4c3)n2)cc1C | nt | nt | 15µM* | nt | ?
CC[n+]1c(/C=C/c2ccc(OC(C)=O)c(OC)c2)ccc2ccccc21 | nt | -22% | 18µM* | -23% | 16µM*
COc1cccc(CNC(=O)c2ccc3c(c2)nc2n3CCOC2)c1 | 3% | nt | 6% | nt | 14%
O=C(O)CCNc1cc(N2CCN(C(=O)c3ccco3)CC2)c2noc3c2c1C(=O)c1ccccc1-3 | 0% | -12% | -26% | -13% | -2%
CC1=C(C(=O)Nc2cc(C)cc(C)c2)C2(CCCCC2)OC1=O | 2% | nt | -24% | nt | ?
COc1ccc(NC(=O)c2cc3ccccc3o2)cn1 | nt | 7%[1.91 µM] | 11% | -1% | 5%
O=C(CSC1=N/C(=C/c2ccc(Cl)c(Cl)c2)C(=O)N1c1ccccc1F)NC1CC1 | -4% | ? | 16µM* | -1% | 16µM*
Cc1cccc(/C=N/NC(=O)c2cc(-c3cccnc3)nc3c2c(C)nn3-c2ccccc2)c1 | 3% | -9% | 23µM* | -12% | ?
COc1ccc(CCn2c(NN)nc3c2c(=O)[nH]c(=O)n3C)cc1 | nt | -27% | 5.2µM* | -21% | 4.6µM*
CC(C)[C@H](NC(=O)c1ccco1)C(=O)OCC(=O)Nc1ccc(F)cc1 | 5% | -1% | -15% | 1% | 5%
O=C(Nc1cc(F)c(Br)cc1F)c1ccc(Cl)cc1 | nt | 4% | ? | -1% | ?
COc1ccc(CCn2c(C)nc3c(c(=O)c4ccccc4n3C)c2=O)cc1 | 5% | -15% | 5.8µM* | 2% | ?
O=C(CSc1nnc(NC(=O)c2cccc(Br)c2)s1)NCC1CCCO1 (stereo not given) | 4% | -3% | -8% | -14% | 2%
Cc1cc(Br)ccc1OCCCCN1CCC(C)CC1 | -3% | -13% | ? | 1% | 23µM*
Cc1ccccc1-c1cc(C(=O)N/N=C/c2cccnc2)c2ccccc2n1 | 7% | 17% | ? | 15% | ?
